In PubChem BioAssay AID2685 (National Center for Advancing Translational Sciences (NCATS), 2010):
The campaign covered roughly 320,000 compounds. About 2,100 (0.66%) were called active. About 53% were inconclusive and are not listed. The call rests on the fitted dose curve; in most records, active means well fitted inhibition curve with a large enough effect in the signal ratio, with a control signal flat (not every such curve was filed as active); inconclusive means small, poorly fitted or top-dose-only effect, or effect the other way, or a change in a side signal; inactive means flat fitted curve, though single readings scatter; the % refers to the signal ratio. Many of the other results were omitted from the sample, so actives are more common in it than they were.

Test: qHTS Assay for Lipid Storage Modulators in Drosophila S3 Cells;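 on cell number change: cells counted by Cell Tracker Red CMTPX staining in the red channel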
Details: BODIPY lipid droplet fluorescence, 18-24 h, cells fed with added oleic acid; cell number change: measured here: cell count max response; series mostly up to 46.1 µM
Method in brief: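 Drosophila S3 cells loaded with oleic acid (400 uM, as added) and compounds at several concentrations; lipid droplets imaged by 488-nm laser-scanning cytometry, 500–530 nm intensity and object ratio to cell channel. Percent activity normalized to 20 uM Triacsin C.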
Potency means the concentration at half of the fitted maximal effect.

| SMILES | Potency | cell number change [%] |
| --- | --- | --- |
| COCCCn1c(C(=O)N2CCOCC2)cc2c(=O)n3ccccc3nc21 | inactive | 17.7 |
| O=C(Nc1cccc(OC(=O)c2ccc(Br)o2)c1)c1ccccc1 | inactive | 11.8 |
| C/C(=N\NS(=O)(=O)c1ccc([N+](=O)[O-])cc1)c1c[nH]c2ccccc12 | inactive | -0.495 |
| COc1cc(OC)c(NC(=O)CCNS(=O)(=O)c2cc(Br)cnc2N)cc1Cl | inactive |  |
| CC1(C)Cc2c(sc3ncnc(NN)c23)CO1 | inactive | 28.8 |
| COC(=O)C(C)Sc1n[nH]c(=S)s1 (stereo unspecified) | 18.4 µM (active) | 12.5 |
| CCc1nc(NC(=O)c2sc(C)nc2C)sc1C(=O)OC | inactive | -8.97 |
| O=C(CN1C(=O)CCS(=O)(=O)c2ccccc21)Nc1cccc(Cl)c1 | inactive | -9.4 |
| CCN(CC)CC(=O)Nc1ccc(-c2nc3cc(NC(=O)CN(CC)CC)ccc3o2)cc1 | inactive | 0.429 |
| O=C(O)c1ccccc1NC(=O)C1CCCO1 (stereo unspecified) | 23.1 µM (active) | -12.3 |
| O=C(COC(=O)Cn1cnc2ccccc21)NCCc1ccc(Cl)cc1 | 8.2 µM (active) | 22.6 |
| CN(C)c1cc(Nc2ccc(O)cc2)c([N+](=O)[O-])c2nonc12 | inactive | 4.46 |
| Cc1ccc(S(=O)(=O)N2CCN(C(=O)CN3CCCSc4ccccc43)CC2)cc1 | inactive | 6.28 |
| COc1ccc(/C=C/C(=O)OCC(=O)c2c[nH]c3ccccc23)cc1 | inactive | 4.45 |
| C=CCn1c(CCNC(=O)c2ccc(Cl)c(Cl)c2)nnc1SCCOc1ccc(OC)cc1 | inactive | -3.68 |
| CCOC(=O)N1CCC(NCCNC(=O)c2ccco2)CC1 | inactive | -0.499 |
| CCCCn1c(-c2ccsc2)nc2c1c(=O)[nH]c(=O)n2CCC | inactive | 26 |
| CCCc1nnc(NC(=O)CCS(=O)(=O)c2ccccc2)s1 | 1.46 µM (active) | 3.42 |
| O=C(CNc1cccc(S(=O)(=O)N2CCCC2)c1)Nc1ccc(F)c(F)c1 | inactive | 2.77 |
| COc1cccc(NC(=O)CC2C(=O)NC3CCCCC3N2C(=O)c2ccc(F)cc2)c1 (stereo unspecified) | inactive | 36.9 |
| O=C(Cn1cnc2ccccc2c1=O)NCCC(=O)Nc1ccc(F)cc1 | inactive | 20.1 |
| O=C(OCc1cc(Cl)ccc1OC(F)F)c1cc(S(=O)(=O)O)ccc1O | 1.64 µM (active) | -6.52 |
| CCCN1CCN(C(=O)C2CCN(c3ncnc4c3nc3n4CCCCC3)CC2)CC1 | inactive | -18.8 |
| CCNC(=O)n1nccc1C(C)Oc1ccccc1 (stereo unspecified) | inactive | 17.8 |
| COc1ccc(Cc2c(Cl)ncnc2Cl)cc1 | 18.4 µM (active) | -13.7 |

| SMILES | Potency | cell number change [%] |
| --- | --- | --- |
| Cc1ccc2ncnc(Nc3cccc(C(=O)O)c3)c2c1 | inactive | -1.09 |
| NS(=O)(=O)c1ccc(CNC(=O)/C=C/c2ccccc2)cc1 | inactive | 2.48 |
| COc1ccccc1C(=O)Nc1sc2c(c1C(N)=O)CCCC2 | inactive | -22.3 |
| CCc1ccc(/C=N\n2cnnc2)cc1 | inactive | 2.5 |
| COc1ccc(Cn2nnnc2CN(Cc2cc3cccc(C)c3[nH]c2=O)C2CCCC2)cc1 | inactive | -3.93 |
| COc1cccc(C2/C(=C(/O)c3ccc4c(c3)CC(C)O4)C(=O)C(=O)N2CC2CCCO2)c1 (stereo unspecified) | inactive | 14.4 |
| CCOC(=O)C1CCN(C(=O)CCNC(=O)Cn2ccc3ccccc3c2=O)CC1 | inactive | 0.532 |
| COc1cc(NC(=O)C2CC(c3c(F)cccc3Cl)=NO2)c(OC)cc1Cl (stereo unspecified) | inactive | -7.33 |
| CCN1CCN(c2ccccc2NC(=O)C(C)Oc2ccc(C(C)=O)cc2)CC1 (stereo unspecified) | 18.4 µM (active) | -13.7 |
| Cc1c(C(=O)N2CCN(CCc3ccccn3)CC2)oc2ccc(F)cc12 | inactive | 0.99 |
| NCCNC[C@@H]1COC2(CCCCCCCCCCC2)O1 | inactive | 6.45 |
| Cc1nnc2c(NCCc3ccccc3)nc3ccccc3n12 | inactive | 6.11 |
| Cc1cccc(OCCOCCN2CCOCC2)c1C | inactive | 8.47 |
| CCOc1ccc(C(C(=O)NC2CCCC2)N(CCCO)C(=O)c2ccc(-c3ccccc3)[nH]2)cc1 (stereo unspecified) | inactive | 42.7 |
| COc1ccc(C(=O)OCC(=O)Nc2cc(C)c(C)cc2[N+](=O)[O-])cc1 | inactive | -12.7 |
| Cc1ccc2c(CN3CC(C)CC(C)C3)cc(=O)oc2c1 (stereo unspecified) | 1.16 µM (active) | 4.5 |
| Cc1cc(=O)n2nc(N3CCCC(C(=O)NCc4cccc(Br)c4)C3)sc2n1 (stereo unspecified) | inactive |  |
| COCCNC(=O)CN(C(=O)Cn1nnc2ccccc21)c1ccc(C)c(F)c1 | inactive | -2.04 |
| CC(Oc1cc2oc(=O)c3c(c2cc1Cl)CCC3)C(=O)NCCCN1CCOCC1 (stereo unspecified) | inactive | 14.5 |
| C=C(C)Cn1c(CCNC(=O)c2ccco2)nc2ccccc21 | 0.517 µM (active) | 15.2 |
| CN(CC(=O)Nc1ccccc1F)S(=O)(=O)c1ccc2c(c1)n(C)c(=O)c(=O)n2C | inactive | 1.35 |
| CCC1Oc2ccccc2N(CC(=O)NC2CCCCC2)C1=O (stereo unspecified) | inactive | 2.82 |
| COc1ccccc1CNC(=O)c1cccs1 | inactive | -14 |
| Oc1cccc(/C=N/Nc2ccc(Cl)nn2)c1 | inactive | 0.54 |
